# Compound activity from PubChem BioAssay.
# This is a sample that favours compounds with a hit; in the whole collection about 21% have one here.
# Pf growth 96h = inhibits malaria parasite growth, 96 h; P. falciparum luciferase reporter growth, 96 h; 6.9% of 320,000 active; AID 504834; Potency, µM (highest dose often 28.7 µM), for inactives: at the highest dose activity change, negative = inhibition, most hits filed as inhibitors; further: potency means the concentration at half of the fitted maximal effect; on the % scale 0 is the no-effect control and ±100 the full control effect
#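 Readout is luminescence from an integrated firefly luciferase in P. falciparum. Red cells, 2% hematocrit and 0.05% parasitemia final, were cultured with compound through two parasite generations (96 hours) at 37 C, 5% CO2.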
# NS1 function inh = inhibitors of influenza NS1 protein function. Potency, µM (doses to about 46.1 µM), without a hit: at the top dose activity, positive = more growth. 0.4% of 270,000 active. AID 2326; calls by dose curve; further: potency means the concentration at half of the fitted maximal effect; actives are rising curves; nearly all actives have a fitted effect of over 50% in size
#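 A cell-based growth assay was used: compounds that relieve NS1-induced slow growth of budding yeast raise OD600. Assay medium was yeast nitrogen base with ammonium sulphate and -URA supplement, pH 6.0, with 2% galactose.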
# Sm TGR inh = S. mansoni TGR enzyme inhibition; 3% of 360,000 active; Potency, µM (top dose mostly 114 µM), inactives show top-dose activity change, negative = inhibition, most hits filed as inhibitors; purified TGR, DTNB reduction, TNB absorbance 405 nm; Q962Y6; AID 485364; further: potency means the concentration at half of the fitted maximal effect; on the % scale 0 is the no-effect control and ±100 the full control effect; nearly all actives have a fitted effect of over 60% in size
#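 First, TGR (20 nM dispensed) and NADPH were mixed with compound. Second, a 15 min room-temperature incubation followed. Third, further NADPH and then DTNB were added to start the reaction. Finally, TNB absorbance was monitored kinetically.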
# Pf growth 48h = P. falciparum growth inhibition at 48 hours (one generation); P. falciparum luciferase growth in erythrocytes, 48 h; 5.9% of 310,000 active; AID 504832; Potency, µM (titrated, usually from 28.7 µM), without a hit: top-dose activity change, negative = inhibition, usual class: inhibitors; further: potency means the concentration at half of the fitted maximal effect; on the % scale 0 is the no-effect control and ±100 the full control effect
#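 Firefly luciferase activity from engineered P. falciparum reports growth; inhibitors lower the luminescent signal. Cultures contained 2% hematocrit erythrocytes at 0.1% final parasitemia.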
# Shiga toxin inh = Shiga toxin inhibition; Vero cells, Shiga toxin protein synthesis inhibition reporter; inhibition, % at 38.7 µM; 9.2% of 290,000 active; AID 2315; in the data active means inhibition mostly above about 28%, no sharp cut-off; inactive means mostly below about 43%; further: 0% is about no effect
# Cycloheximide cs = affects cycloheximide protein synthesis inhibition readout, counter-screen; cell reporter, cycloheximide protein synthesis inhibition counterscreen; max response, %; 12% of 300,000 active; in the data active means max response mostly above about 13%, no sharp cut-off; inactive means mostly below about 14%; further: read at 38.3 µM for the half of the compounds with a filed dose; 0% is about no effect
# Flu NS1 inh = influenza NS1 function inhibition validation | shares compounds with NS1 function inh | influenza NS1 function cell assay, 15-point titration | activity change, negative = inhibition, % at 32.9 µM | 1,400 tested, under 10 active | AID 492980; calls by dose curve; further: 0% is about no effect
# PR8 titer = reduces influenza A/PR/8/34 replication in MDCK cells. MDCK infected influenza A/PR/8/34, virus titer TCID50; stronger effect = lower value. 30% of 95 active. shares compounds with NS1 function inh. virus titer (log TCID50), log10 TCID50 at 5 µM. AID 504647; call rule not given here
# Active calls of the source: *; ? = inconclusive; . = no result shown. Unless noted, the call rests on the fitted dose curve; in most records, active means well fitted curve in the direction sought with a large enough effect; inconclusive means small, poorly fitted or top-dose-only effect, or another doubt; inactive means no such curve, though single readings can be large; an effect the other way counts as inactive or inconclusive.
SMILES,Pf growth 96h,NS1 function inh,Sm TGR inh,Pf growth 48h,Shiga toxin inh,Cycloheximide cs,Flu NS1 inh,others
Cc1nc2ccc(S(=O)(=O)NCC(=O)Nc3ccc(F)cc3F)cc2s1,.,.,3%,.,.,.,.,
N#C/C(=C(/O)CSc1nnc(Cc2cccs2)n1C1CCCCC1)c1nc2ccccc2[nH]1,65%,18µM*,-9%,6.6µM*,22,12,-15,
Cc1ccccc1NC(=O)CCC(=O)N/N=C/c1cc([N+](=O)[O-])ccc1O,?,-52%,4%,?,-6,-5,.,
CCCCCC(=O)N1c2ccccc2C(C)(c2ccccc2)CC1(C)C (centres undefined),.,.,2%,.,13,7,.,
O=C(CN1CCCCCC1=O)OCc1ncc(-c2ccccc2)o1,6%,0.45µM*,-2%,13%,29,41,0,PR8 titer=8.5
NNC(=O)CNC(c1ccccc1)c1cc(Br)ccc1NC(=O)c1cccc(Cl)c1 (centres undefined),?,11µM*,9%,13µM*,-4,-1,15,
Cc1ccnc(OC(C(=O)O)C(OCc2ccccc2)(c2ccccc2)c2ccc(C(F)(F)F)cc2)n1 (centres undefined),?,?,?,6%,-5,-8,28,
O=C1NC(=O)C2(Cc3ccccc3N3CCCC32)C(=O)N1c1ccc(Cl)cc1 (centres undefined),7%,11µM*,?,-14%,-9,-3,16,
CC(=O)Nc1nc2c(s1)CCc1ccccc1-2,62%,-6%,6%,67%,47,17,.,
Clc1cccc(Cl)c1-c1noc(-c2ccno2)n1,27%,-1%,-7%,?,-12,4,.,
Cc1cc2nnc(SCC(=O)Nc3cc(S(=O)(=O)N4CCOCC4)ccc3Cl)n2c2ccccc12,7.4µM*,10µM*,-9%,5.2µM*,-7,-1,19,
COc1ccccc1-n1cc(-c2ccc(Cl)cc2)[nH]c1=O,?,4%,-7%,-23%,-11,1,.,
N#CCC(=O)Nc1sc2c(c1C(N)=O)CCCC2,2%,8.9µM*,-24%,-9%,21,1,18,
CCn1c(SCC(=O)N2CCC(C)CC2)nc2c(c1=O)SCC2,-4%,2µM*,5%,?,64,5,-12,
Cc1cc(=O)[nH]c(SCc2cccc3cccnc23)n1,5%,.,6%,66%,9,8,.,
NNC(=O)CNC(c1ccccc1)c1cc(Br)ccc1NC(=O)c1ccc(Br)cc1 (centres undefined),-9%,7.1µM*,2%,8.3µM*,24,-3,26,
COc1ccc(CN2CCCC(C(=O)N3CCc4ccccc4C3)C2)cc1OC (centres undefined),?,-2%,-10%,-12%,-9,-4,.,
O=C(c1cc2ccccc2oc1=O)N(Cc1ccco1)C1CCS(=O)(=O)C1 (centres undefined),9%,8.9µM*,16µM*,7%,35,29*,-16,
COc1cccc(/C=N/NC(=O)CN(CCc2ccccc2)S(=O)(=O)c2ccc(NC(C)=O)cc2)c1,9%,21%,-7%,?,-1,-2,.,
NNC(=O)CNC(c1ccccc1)c1cc(Br)ccc1NC(=O)CCN1CCOCC1 (centres undefined),9.3µM*,10µM*,18µM*,12µM*,3,12,?,
Cn1c(N)c(C(=O)COC(=O)c2cc(C3CC3)nc3ccccc23)c(=O)n(Cc2ccccc2)c1=O,?,11µM*,-12%,-9%,-21,-4,10,
Cc1ccc(NC(=O)C(Cc2ccccc2)NS(=O)(=O)c2ccc3c(c2)CCC(=O)N3)cc1 (centres undefined),.,.,-9%,.,.,.,.,
CCC(CC)C(=O)Nc1cccc(-c2nc3cccnc3s2)c1,.,.,-5%,.,.,.,.,
COCCNC(=O)CSc1nnc(CCCN2C(=O)c3cccc4cccc(c34)C2=O)n1-c1ccccc1,-95%,-1%,6%,?,-10,-9,.,
CCCC[C@H](NC(C)=O)C(=O)N[C@@H](CCC(=O)O)C(=O)N[C@@H](Cc1cnc[nH]1)C(=O)N[C@H](Cc1ccccc1)C(=O)N[C@@H](CCCN=C(N)N)C(=O)N[C@H](Cc1c[nH]c2ccccc12)C(=O)NCC(N)=O,.,.,.,.,-7,-7,.,
SMILES,Pf growth 96h,NS1 function inh,Sm TGR inh,Pf growth 48h,Shiga toxin inh,Cycloheximide cs,Flu NS1 inh,others
Cc1c(NC(=O)C(C)OC(=O)c2cc(-c3cccc4ccccc34)nc3ccccc23)c(=O)n(-c2ccccc2)n1C (centres undefined),23%,11µM*,2%,-2%,-14,-3,7,
CCCn1c(=O)c(C(=O)NCc2ccco2)c(O)c2ccccc21,?,.,7%,21%,-2,4,.,
Cc1nc(-c2ccc(C(=O)O)cc2)cs1,13%,-149%,-1%,13%,15,1,.,
CC(=O)c1cc(C#N)c(SCC(=O)O)nc1C,1%,-5%,4%,.,-7,-5,.,
Cc1cc(C)c(OCCN2C(=O)NC(C)(C)C2=O)c(Cl)c1,?,?,-19%,.,19,18,-32,
Cc1ccc([N+](=O)[O-])cc1N(CC(=O)Nc1ccc(S(=O)(=O)Nc2cccc(C(F)(F)F)c2)cc1)S(C)(=O)=O,-14%,16µM*,4%,3%,10,-1,10,
Cc1cc(C)nc(OC(C(=O)O)C(OCCC(C)C)(c2ccccc2)c2ccccc2)n1 (centres undefined),-49%,2.5µM*,-4%,13%,-3,-4,20,
COc1ccc(C(=O)NC(NC(=O)c2ccc(OC)c(OC)c2)c2ccccc2F)cc1OC,?,8%,0%,8%,-2,-2,.,
COc1cccc(-c2nc(N3CCC(C)CC3)c3ccccc3n2)c1O,32%,20µM*,10%,-9%,-24,-6,-29,
Cc1cc(C(=O)CN(Cc2ccc(F)cc2)S(=O)(=O)c2ccc3c(c2)OCCO3)c(C)n1C,-6%,11µM*,11%,20%,21,1,-16,
COCCCNc1nc2c(-c3cccc(Br)c3)nnn2c2ccccc12,.,.,-3%,.,.,.,.,
Nc1nnc(CCS(=O)(=O)c2ccc(Br)cc2)s1,0%,.,2%,13%,-5,-2,.,
